Compound activity deposited in PubChem BioAssay by National Center for Advancing Translational Sciences (NCATS).
LASV entry inh: Lassa virus entry inhibition; Potency, µM (highest dose often 37.9 µM), hits mostly inhibitors; Lassa virus pseudotype entry inhibition, cell reporter; 300,000 compounds, 1.2% hits; calls by dose curve; tested in HEK293 cells; also: nearly all actives have a fitted effect of over 50% in size
VACV Venus inh: vaccinia inhibition (Venus reporter); Vaccinia virus Venus reporter expression, fluorescence; AID 720580; 330,000 compounds, 0.46% hits; Potency, µM (titrated, usually from 36.5 µM), actives largely listed as inhibitors; calls by dose curve; tested in A549 cells; also: nearly all actives have a fitted effect of over 30% in size
Marburg entry inh: inhibitors of Marburg virus binding or cell entry. Marburg virus pseudotyped entry inhibition, cell reporter. Potency, µM (highest dose often 37.8 µM), hits mostly inhibitors. 300,000 compounds, 1.8% hits; calls by dose curve; tested in HEK293 cells
HCMV inh: human cytomegalovirus inhibition. activity change, negative = inhibition, % at 57.5 µM. HFF cells, HCMV-luciferase reporter, 72 h; active compounds read low. 410,000 compounds, 4.5% hits; in the data active = activity change below about -60%; inconclusive = no clear call, values can overlap the other calls; inactive = above about -39%
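After 16 h attachment at 37C, HFF cells received test compound and HCMV-luciferase (1 PFU/cell); reporter luminescence read 72 h later, data normalized against buffer-only and known inhibitor Salinomycin.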
Vaccinia mCherry: vaccinia inhibition (mCherry reporter) | Vaccinia virus mCherry reporter infection, fluorescence | Potency, µM (series often up to 36.5 µM), hits mostly inhibitors | 310,000 compounds, 0.63% hits; calls by dose curve; tested in A549 cells; also: nearly all actives have a fitted effect of over 35% in size
FMDV inh: foot and mouth disease virus antiviral activity; FMDV antiviral cell-based qHTS; Potency, µM (doses to about 57.9 µM), actives largely listed as inhibitors; 410,000 compounds, 1.2% hits; calls by dose curve; tested in HEK293T cells; also: read-out not given here; nearly all actives have a fitted effect of over 45% in size
A number is an active result; [ ] = remark or other dose. A selection: hits, their analogues and other compounds. The true share with any hit is near 6.5%.

What do the screens show for `O=C(Nc1cccc(Cl)c1)OCc1cn(-c2ccccc2)nn1`?
LASV entry inh: inconclusive; VACV Venus inh: inactive; Marburg entry inh: inactive; HCMV inh: inactive; Vaccinia mCherry: inactive; FMDV inh: 2.51µM

Results for NC(=S)N=Nc1c(O)[nH]c2ccc(F)cc12 ?
LASV entry inh: inactive; VACV Venus inh: 3.5µM; Marburg entry inh: inactive; HCMV inh: inactive; Vaccinia mCherry: 5µM; FMDV inh: inactive

Results for CCOC(=O)c1c(NC(=O)CC)sc2c1CCN(Cc1ccccc1)C2 ?
VACV Venus inh: inactive; HCMV inh: inactive; Vaccinia mCherry: inconclusive; FMDV inh: inactive

How did COc1oc(C(=O)NC2CCCCC2)c(-c2ccc(Cl)cc2)c1S(=O)(=O)c1ccccc1 do in these assays?
LASV entry inh: inactive; VACV Venus inh: inactive; Marburg entry inh: inactive; HCMV inh: -64; Vaccinia mCherry: inactive; FMDV inh: inactive

Results for COc1ccc(NC(=O)/C(Cl)=C(/Cl)S(=O)Cc2ccc(Cl)cc2)cn1 (stereo unspecified) ?
LASV entry inh: 3.2µM; VACV Venus inh: 7.9µM; Marburg entry inh: inconclusive; HCMV inh: -100; Vaccinia mCherry: 5.6µM; FMDV inh: 8.9µM

Results for Cc1cccc(C(=O)Nc2c(C(=O)NCc3ccc(Cl)cc3)sc3nc(C)cc(C)c23)c1 ?
LASV entry inh: inconclusive; VACV Venus inh: inactive[7.34 µM]; Marburg entry inh: inconclusive; HCMV inh: -75; Vaccinia mCherry: inactive[7.34 µM]; FMDV inh: inactive

What do the screens show for `CN(C)c1ccc(/C=C(\C#N)c2ccccn2)cc1`?
LASV entry inh: 1.4µM; VACV Venus inh: inactive; Marburg entry inh: 1.2µM; HCMV inh: -84; Vaccinia mCherry: inactive; FMDV inh: inconclusive

How did O=C1C=C(c2ccccc2)C(=O)N1Nc1ccccc1 do in these assays?
LASV entry inh: inconclusive; VACV Venus inh: inactive; Marburg entry inh: inactive; HCMV inh: inactive; Vaccinia mCherry: inactive; FMDV inh: 35.5µM

How did CN(C)c1cc[n+](CC(=O)Nc2ccc(Cl)cc2)cc1 do in these assays?
HCMV inh: -89.5; FMDV inh: inactive

Results for O=C(NCCc1ccccc1)c1cc(=O)[nH]c2ccccc12 ?
LASV entry inh: inactive; VACV Venus inh: inactive; Marburg entry inh: inactive; HCMV inh: -60.5; Vaccinia mCherry: inactive; FMDV inh: inactive

Results for NC(=S)N/N=C1\CCSc2ccc(Cl)cc21 ?
LASV entry inh: inactive; VACV Venus inh: inconclusive; Marburg entry inh: inactive; HCMV inh: -99; Vaccinia mCherry: inconclusive; FMDV inh: inactive

Results for COC(=O)c1c(NC(=O)c2ccccc2N(C)S(=O)(=O)c2ccccc2)sc2c1CCCC2 ?
LASV entry inh: inconclusive; VACV Venus inh: inconclusive; Marburg entry inh: 4.5µM; HCMV inh: inconclusive; FMDV inh: inactive

How did COc1ccc(CCCC2=NC3C=CC=CC3=N2)cc1 (stereo unspecified) do in these assays?
Marburg entry inh: inactive

What do the screens show for `Cc1ccc(NC(=O)Cc2ccc(-n3c(C)nc4cccnc43)cc2)cc1C`?
LASV entry inh: inconclusive; VACV Venus inh: inactive; HCMV inh: active; Vaccinia mCherry: inactive; FMDV inh: inconclusive

How did Cc1ccc(-c2cc(C(=O)N/N=C/c3c(C)nn(-c4ccccc4)c3C)[nH]n2)cc1 do in these assays?
Marburg entry inh: inactive; HCMV inh: -98

What do the screens show for `Cc1ccc(N2CCN(C(=O)c3cc(-c4ccc(F)cc4)[nH]c3C)CC2C)cc1` (stereo unspecified)?
LASV entry inh: inconclusive; VACV Venus inh: inconclusive; Marburg entry inh: inconclusive; HCMV inh: inactive; Vaccinia mCherry: 10µM; FMDV inh: inactive

Results for CCc1ccc(N(CC)C(=O)Cn2nc(Cc3cccnc3)c3ccccc3c2=O)cc1 ?
LASV entry inh: inactive; VACV Venus inh: inactive; Marburg entry inh: inactive; HCMV inh: inactive; Vaccinia mCherry: inactive; FMDV inh: inactive

How did COC(=O)c1ccc(CN2C(=O)[C@@]3(CC(C)=C[C@@H](COc4ccccc4)O3)c3ccccc32)cc1 do in these assays?
Marburg entry inh: inactive

Results for CCc1nnc(NC(=O)c2ccc(Cl)c(S(=O)(=O)N3CCc4ccccc4C3)c2)s1 ?
LASV entry inh: inactive; VACV Venus inh: inactive; Marburg entry inh: inactive; HCMV inh: inconclusive; Vaccinia mCherry: inactive; FMDV inh: 25.1µM

Results for COc1ccc(-n2ccnc2SCC(=O)Nc2ccc3c(c2)OCO3)cc1 ?
LASV entry inh: inactive; VACV Venus inh: inactive; HCMV inh: -74; Vaccinia mCherry: inactive; FMDV inh: inactive

What do the screens show for `Clc1cccc(-c2csc(-c3nc(-c4ccc(Br)s4)cs3)n2)c1`?
LASV entry inh: inconclusive; VACV Venus inh: inactive; Marburg entry inh: inactive; HCMV inh: inactive; Vaccinia mCherry: inactive; FMDV inh: inactive

What do the screens show for `COCCCn1c(N)c(C(=O)NCc2ccco2)c2nc3ccccc3nc21`?
LASV entry inh: inactive; VACV Venus inh: inactive; Marburg entry inh: inactive; HCMV inh: inactive; Vaccinia mCherry: inactive; FMDV inh: inactive

Results for COc1ccc(S(=O)(=O)NCCS(=O)(=O)N2CCN(c3ccccc3)CC2)cc1C ?
LASV entry inh: inactive; VACV Venus inh: inactive; HCMV inh: inactive; Vaccinia mCherry: inactive; FMDV inh: inactive

Results for COc1ccc(CNc2ccnc(-c3ccccc3CN(C)C)n2)c(OC)c1 ?
FMDV inh: inactive

What do the screens show for `O=C(COc1ccccc1)NCC(=O)Nc1ccc(S(=O)(=O)NCc2ccco2)cc1`?
LASV entry inh: inactive; VACV Venus inh: inactive; Marburg entry inh: inactive; HCMV inh: -103; FMDV inh: inactive

What do the screens show for `COc1ccccc1Cn1c(=S)[nH]c2cc(C(=O)NCC3CCCO3)ccc2c1=O` (stereo unspecified)?
LASV entry inh: inconclusive; VACV Venus inh: inactive; Marburg entry inh: inconclusive; HCMV inh: inactive; Vaccinia mCherry: inactive; FMDV inh: 25.1µM

How did Cc1ccc(-n2[nH]c(C)c(/C=N/c3ccccn3)c2=O)cc1 do in these assays?
LASV entry inh: inactive; VACV Venus inh: inactive; Marburg entry inh: inactive; HCMV inh: inactive; Vaccinia mCherry: inactive

Results for CCOC(=O)c1c(C)[nH]c(C(=O)N/N=C\c2ccccc2O)c1C ?
LASV entry inh: 8.9µM; VACV Venus inh: inconclusive; Marburg entry inh: inconclusive; HCMV inh: -100; Vaccinia mCherry: inconclusive; FMDV inh: inactive

How did Cc1cc(NCCCn2ccnc2)n2ncc(-c3ccccc3)c2n1 do in these assays?
LASV entry inh: 4.47µM; VACV Venus inh: inconclusive; Marburg entry inh: inconclusive; FMDV inh: inactive

What do the screens show for `COc1ccccc1N1CCN(c2ccc(-c3nc(-c4ccccc4)no3)cc2[N+](=O)[O-])CC1`?
LASV entry inh: inactive; VACV Venus inh: inactive; Marburg entry inh: inconclusive; HCMV inh: inactive; Vaccinia mCherry: inactive; FMDV inh: inactive
